The results in this text go back to PubChem BioAssay (NCI).

This is part of a sample that, as a whole, favours compounds with a hit. Of some 83,000 tested, about 20% had one in any assay.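 48-hour exposure, single concentration, 96-well plates; percent growth endpoint where 0 means no net growth. Active: below 10.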 Values without a mark were called inactive. Active and inactive are the calls of the source.

Some test systems named below: NCI-H23 lung; NCI-H226 lung; NCI-H322M lung; NCI-H460 lung; HOP-92 NSCLC; NCI-H522 lung; A549/ATCC NSCLC; 786-0 renal; COLO 205 colon; DU-145 prostate; K-562 leukemia; MALME-3M melanoma; MDA-MB-231 breast; RXF 393 renal; SF-268 CNS; SF-295 CNS; SF-539 CNS; UACC-257 melanoma; M14 melanoma.
Holding throughout (assay): NCI-60 one-dose screen, 48 h (100 = growth as untreated, 0 = no growth, -100 = all killed)
Holding throughout (settings): 10 µM unless noted

Consider `COc1ccc(/C=N/NC(=O)c2c(N)nn(C)c2Nc2ccccc2)cc1`, for which the growth in the experiment on NCI-H23 lung is 66.9%; with NCI-H226 lung it was 51.6%; with NCI-H322M lung it was 90%; in the experiment with NCI-H460 lung, 14.6%; in the experiment with HOP-92 NSCLC, 46.8%; with NCI-H522 lung, 19.3%. Moreover, the growth in the experiment on A549/ATCC NSCLC is 57.1%; in the experiment with 786-0 renal, 58%; in the experiment on COLO 205 colon it was 35.8%; with DU-145 prostate it was 76.3%; in the experiment on K-562 leukemia, 19.2%; in the experiment with MALME-3M melanoma, 44.7%. Also, the growth with MDA-MB-231 breast was 65.1%; in the experiment on RXF 393 renal it was 37.3%; with SF-268 CNS it was 58.6%; in the experiment on SF-295 CNS, 9.85% (active); in the experiment with SF-539 CNS, 40.2%; in the experiment with UACC-257 melanoma, 56.4%. In the experiment on M14 melanoma, the growth was 13%.
Turning to `Cc1ccc2c(n1)C(=O)C(Cl)=C(Nc1cccc(C)c1C)C2=O`, the growth in the experiment on NCI-H23 lung was -10.6% (active); in the experiment with NCI-H226 lung, 18.7%; with NCI-H322M lung, 16.9%; with NCI-H460 lung, 36.8%; in the experiment with HOP-92 NSCLC, -1.44% (active); with NCI-H522 lung, -37.5% (active). The growth with A549/ATCC NSCLC is 41.5%; with 786-0 renal, 21.9%; with COLO 205 colon, 87.7%; with DU-145 prostate, -11% (active); in the experiment with K-562 leukemia, -2.38% (active); in the experiment on MALME-3M melanoma, -5.61% (active). For the same compound, the growth in the experiment with MDA-MB-231 breast is -1.12% (active); in the experiment with RXF 393 renal it was 7.14% (active); in the experiment with SF-268 CNS, 2.79% (active); in the experiment with SF-295 CNS, -52.6% (active); in the experiment with SF-539 CNS, -55.9% (active); in the experiment with UACC-257 melanoma, -77.5% (active). The growth in the experiment with M14 melanoma is -29.2% (active).
As to `O=C(CSc1nnc(-c2ccc(Cl)cc2)n1-c1ccccc1)Nc1ccccc1Cl`, the growth is 48.5% in the experiment with NCI-H23 lung; 48.7% in the experiment with NCI-H226 lung; 66.2% with NCI-H322M lung; 54.5% in the experiment with NCI-H460 lung; 101% with HOP-92 NSCLC; 76.2% in the experiment with NCI-H522 lung. Further, the growth in the experiment with A549/ATCC NSCLC was 30.4%; with 786-0 renal it was 42.1%; in the experiment with COLO 205 colon, 88.7%; with DU-145 prostate, 68.4%; with K-562 leukemia, 67.1%; in the experiment with MALME-3M melanoma it was 79.2%. The growth in the experiment on MDA-MB-231 breast is 44.8%; with RXF 393 renal, 74%; in the experiment with SF-268 CNS, 81.5%; in the experiment on SF-295 CNS it was 31.5%; in the experiment with SF-539 CNS it was 52.1%; in the experiment on UACC-257 melanoma, 95.1%. Also, in the experiment on M14 melanoma, the growth is 78.2%.
For `Brc1ccc(-c2cc(-c3ccc4c(c3)OC=CO4)n[nH]2)s1`, the growth is 87.4% in the experiment on NCI-H23 lung; 95.1% in the experiment with NCI-H226 lung; 96.2% in the experiment with NCI-H322M lung; 96.4% in the experiment with NCI-H460 lung; 99.7% with HOP-92 NSCLC; 73.8% in the experiment on NCI-H522 lung. The growth in the experiment with A549/ATCC NSCLC was 89.9%; with 786-0 renal, 104%; with COLO 205 colon, 97.1%; in the experiment on DU-145 prostate it was 99.1%; in the experiment with K-562 leukemia it was 31.5%; in the experiment on MALME-3M melanoma, 70.3%. The growth is 90.8% with MDA-MB-231 breast; 101% with RXF 393 renal; 89% in the experiment with SF-268 CNS; 82.6% with SF-295 CNS; 85.2% with SF-539 CNS; 90.7% in the experiment with UACC-257 melanoma. Further, the growth in the experiment with M14 melanoma was 75.3%.
On to `C=C(C)[C@@H]1CC[C@]2(C(=O)N3CCN(C)CC3)CC[C@]3(C)[C@H](CC[C@@H]4[C@@]5(C)CC[C@H](OP(=O)(OCC)OCC)C(C)(C)[C@@H]5CC[C@]43C)[C@@H]12`, for which the growth with NCI-H23 lung was 83.1%; in the experiment with NCI-H226 lung, 75.8%; in the experiment on NCI-H322M lung, 101%; in the experiment on NCI-H460 lung, 91.3%; in the experiment on HOP-92 NSCLC it was 63.8%; in the experiment on NCI-H522 lung, 81.7%. The growth was 75.6% with A549/ATCC NSCLC; 70.3% in the experiment with 786-0 renal; 90.8% in the experiment on COLO 205 colon; 101% with DU-145 prostate; 29.6% in the experiment with K-562 leukemia; 106% in the experiment with MALME-3M melanoma. In addition, the growth with MDA-MB-231 breast was 83.6%; in the experiment with RXF 393 renal, 59.5%; with SF-268 CNS it was 87.3%; in the experiment on SF-295 CNS, 89.4%; in the experiment on SF-539 CNS, 84.8%; in the experiment on UACC-257 melanoma, 82.9%. In addition, the growth in the experiment with M14 melanoma was 102%.
`CN1CCN(Cc2ccc(NC(=O)c3cncc(C#Cc4cnc5ccc(OC6CCOCC6)nn45)c3)cc2C(F)(F)F)CC1`: the growth is -58.7% (active) with NCI-H23 lung; -58.4% (active) with NCI-H226 lung; -44.7% (active) with NCI-H322M lung; -77.9% (active) in the experiment with NCI-H460 lung; -31.8% (active) with HOP-92 NSCLC; -75.5% (active) in the experiment with NCI-H522 lung. Also, the growth with 786-0 renal was -89.1% (active); in the experiment on COLO 205 colon it was -82.8% (active); in the experiment with DU-145 prostate, -89.5% (active); in the experiment with K-562 leukemia it was -0.118% (active); with MALME-3M melanoma it was -87.5% (active); in the experiment on MDA-MB-231 breast, -59.9% (active). In addition, the growth in the experiment on RXF 393 renal is -80.9% (active); in the experiment on SF-268 CNS, -58.4% (active); in the experiment with SF-295 CNS it was -97% (active); in the experiment with SF-539 CNS it was -92.8% (active); with UACC-257 melanoma, -72.3% (active); in the experiment with M14 melanoma it was -91.2% (active).
As for `CC(Nc1ncnc2ccc(-c3cnc4cnccn34)cc12)c1ccccc1` (stereo unspecified), the growth in the experiment on NCI-H23 lung was 54.8%; in the experiment on NCI-H226 lung, 46.9%; in the experiment on NCI-H322M lung, 26.4%; in the experiment with NCI-H460 lung, 61%; with HOP-92 NSCLC it was 27.1%; in the experiment with NCI-H522 lung, 27.3%. Besides, the growth in the experiment on A549/ATCC NSCLC is 37.6%; in the experiment with 786-0 renal, 47.9%; in the experiment with COLO 205 colon, 81%; in the experiment on DU-145 prostate, 37.4%; in the experiment with K-562 leukemia, 48.3%; with MALME-3M melanoma, 58%. Besides, the growth in the experiment with MDA-MB-231 breast was 64.3%; with RXF 393 renal, 46.6%; in the experiment on SF-268 CNS it was 67.7%; in the experiment on SF-295 CNS, 50.5%; in the experiment with SF-539 CNS, 66%; with UACC-257 melanoma, 75.4%. Besides, in the experiment with M14 melanoma, the growth is 77.8%.
As for `CCc1cccc2c3c(sc12)C(c1ccc(F)cc1)C(C#N)=C(/N=C/c1ccc(Cl)cc1)O3` (stereo unspecified), the growth with NCI-H23 lung was 32.4%; with NCI-H226 lung it was 44.6%; in the experiment on NCI-H322M lung, 52.9%; with NCI-H460 lung, 14.6%; with HOP-92 NSCLC, 66.6%; in the experiment with NCI-H522 lung it was -43.4% (active). The growth in the experiment with A549/ATCC NSCLC was 31.1%; in the experiment on 786-0 renal, 34.2%; in the experiment with COLO 205 colon, -33.6% (active); in the experiment on DU-145 prostate it was 29%; with K-562 leukemia, 10.5%; in the experiment with MALME-3M melanoma, 57.2%. Besides, the growth in the experiment on MDA-MB-231 breast is 30.3%; in the experiment with RXF 393 renal, -7.19% (active); in the experiment with SF-268 CNS, 43.5%; with SF-295 CNS, 6.46% (active); with SF-539 CNS, -6.53% (active); with UACC-257 melanoma, 69.4%. For the same compound, the growth in the experiment with M14 melanoma was 9.94% (active).
